# Test system: MAP3K15
# Details: concentration: 1 μM, replicates: in singlicate; n = 1
# 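Further: KINOMEscan kinase panel screen.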
row,Structure (SMILES),%Inh [%]
1,COc1ccc(-c2coc3ccc(-c4nnc(SCc5ccc(OC)c(C(F)(F)F)c5)o4)cc23)cc1,0
2,CC(C)c1nc(-c2cccc(NS(=O)(=O)c3c(F)cccc3F)c2F)c(-c2ccnc(Nc3ccc(N4CCOCC4)nc3)n2)s1 [GSK2008607],0
3,Cn1cc(-c2ccc3c(c2)CCN3C(=O)Cc2cccc(F)c2)c2c(N)ncnc21 [GSK2603358],0
4,COc1cc2c(cc1OCCN1CCNCC1)ncc1c3ccc(C#N)cc3[nH]c21,90.1
5,Cc1ccc(S(=O)(=O)Nc2ccc(Nc3nccc(Nc4cccc5[nH]ncc45)n3)cc2)cc1 [GSK581271],0
6,Cc1ccc(C)c(NC(=O)NC2CCN(c3ccnc(Nc4ccc(F)cc4)n3)C2)c1 (stereo not shown) [GSK1379720],0
7,CN1CCN(Cc2cccc(-c3ccc4c(Nc5ccc(Oc6ccccc6)cc5)ccnc4c3)c2)CC1 [GW578342],0
8,COc1cc(Nc2nccc(-c3c(-c4cccc(NC(=O)c5c(F)cccc5F)c4)nn4ccccc34)n2)cc(OC)c1OC [GSK323521],0
9,Cc1cccc(Nc2nc(N[C@H]3CCNC3)ncc2C(N)=O)c1.Cl [GSK2197149],0
10,Nc1n[nH]c2cnc(-c3ccccc3)cc12 [SB-642124],21
11,Cc1occc1-c1ncc(OC[C@@H](N)Cc2c[nH]c3ccccc23)cc1-c1ccc2[nH]nc(C)c2c1.O=C(O)C(F)(F)F [GSK682037],10
12,CSc1cccc2c(-c3ccncn3)c(-c3ccc(F)cc3)nn12 [GW514786],21
13,C[C@@H]1CC[C@@H](C(=O)Nc2ccccc2)CN1c1cc(-c2ccc3c(N)n[nH]c3c2)nc(N)n1 [GSK2286062],46
14,CN(C)Cc1ccc(-c2ccc3c(Nc4ccc(Oc5ccccn5)cc4)ccnc3c2)o1 [GW567148],0
15,COc1cc(Nc2ncc3c(C)nc(-c4cc5ccccc5[nH]4)n3n2)cc(OC)c1OC [GW869516],0
16,Cn1cc(-c2[nH]c3cc(NC(=O)[C@H](N)C4CCCCC4)cc4c3c2C=NNC4=O)cn1,52
17,FC(F)(F)c1ccc(/C=C/c2cncnc2Nc2ccc3[nH]c(Cc4ccccc4)nc3c2)cc1 [GW709199],0
18,CCCCc1nn2ncccc2c1-c1ccnc(Nc2ccc(N3CCN(C)CC3)cc2)n1 [GW684941],9
19,COCCOCCOc1cc2ncc3c4ccc(C#N)cc4[nH]c3c2cc1OC,65
20,COc1cccc(-c2ccc3c(NC(=O)C4CC4)n[nH]c3n2)c1 [SB-710903],0
21,COc1cc(Nc2nccc(N3CCC(NC(=O)c4cc5ccccc5s4)C3)n2)cc(OC)c1OC (stereo not shown) [GSK1379760],0
22,COC(=O)Nc1nc2cc(Oc3ccc(NC(=O)Nc4cc(C(F)(F)F)ccc4F)cn3)ccc2[nH]1.Cl.Cl [GW681170],0
23,COc1cc(Nc2nccc(N3CCC(NC(=O)Nc4cccc(C(C)=O)c4)C3)n2)cc(OC)c1OC (stereo not shown) [GSK1379753],0
24,c1ccc(-c2cnc3nccnn23)cc1 [AH20685],0
25,CN1CCN(CCCNc2nccc(-c3c(-c4ccc(F)cc4)nn4cc(C(F)(F)F)ccc34)n2)CC1 [GW621581],4
